High-throughput results deposited in PubChem BioAssay by National Center for Advancing Translational Sciences (NCATS).
Compounds with a hit are over-represented: about 8.1% of the library has one in this group of screens.
MCF10A rereplic = inducers of DNA re-replication in MCF 10A breast cells | Potency, µM (top dose mostly 46.1 µM), usual class: activators | MCF 10A DNA re-replication, Hoechst nuclear intensity, 48 h | 350,000 tested, 2.9% active | AID 624296; note: nearly all actives have a fitted effect of over 50% in size
KB-3-1 tox = KB-3-1 parental cell cytotoxicity. KB-3-1 viability, CellTiter-Glo ATP luminescence, 72 h. Potency, µM (top dose mostly 46.1 µM), most hits filed as cytotoxic. 400,000 tested, 1.4% active. AID 1347075; note: nearly all actives have a fitted effect of over 60% in size
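72 h, 37 °C compound treatment of KB-3-1 parental cells; CellTiter-Glo added, 10 min, luminescence read. Data corrected against DMSO-only plates and normalized before curve fitting.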
SW480 rerep = inducers of DNA re-replication in SW480 colon cancer cells | SW480 DNA re-replication, Hoechst DNA content imaging, 48 h | Potency, µM (series often up to 46.1 µM), usual class: activators | 340,000 tested, 1.8% active | AID 624297; note: nearly all actives have a fitted effect of over 55% in size
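Per well, 250 cells were exposed to pinned compound for 48 hr. Nuclear DNA was visualised with Hoechst (40 min, 37 C) and total object intensity recorded by fluorescence scanning.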
KB-V1 cytotox = KB-V1 MDR subline cytotoxicity | Potency, µM (series often up to 46.1 µM), hits mostly cytotoxic | KB-V1 MDR cells viability, CellTiter-Glo, 72 h | 400,000 tested, 3.4% active; note: nearly all actives have a fitted effect of over 60% in size
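Cells of the MDR subline KB-V1 are plated, dosed with compound at multiple concentrations, and incubated 72 h at 37 degrees C; CellTiter-Glo is then added and luminescence read after 10 min.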
ELG1 DNA repair = inhibitors of ELG1-dependent DNA repair in HEK293T cells; HEK293T ELG1-luciferase reporter, luminescence, 16 h; DNA damage induced by 5-fluorouridine; Potency, µM (doses to about 46.1 µM), actives largely listed as inhibitors; 330,000 tested, 2.3% active; AID 504467; note: nearly all actives have a fitted effect of over 55% in size
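Step one: seed 2,000 cells per well. Step two: pin-transfer compound or DMSO alongside 5-fluorouridine. Step three: incubate 16 hr, 37 °C, 5% CO2. Step four: add ONE-Glo, wait 30 min, read luminescence.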
Each line names hits and unclear results; the compound was inactive in the other large screens. Calls come from the whole dose curve; as a rule, active = well fitted curve in the direction sought with a large enough effect; inconclusive = small, poorly fitted or top-dose-only effect, or another doubt; inactive = no such curve, though single readings can be large; an effect the other way counts as inactive or inconclusive.

CNC(=O)c1[nH]nc2c1CCc1ccccc1-2	none
O=C(CCN1CCC2CCC(C2)C1)c1ccccc1 (stereo unspecified)	MCF10A rereplic inconclusive, SW480 rerep inconclusive (no result: ELG1 DNA repair)
Cc1c(OC(C)C(=O)NCCN2CCOCC2)ccc2c3c(c(=O)oc12)CCC3 (stereo unspecified)	ELG1 DNA repair inconclusive
c1ccc2c(c1)Nc1cc3ccccc3cc1S2	MCF10A rereplic inconclusive, ELG1 DNA repair inconclusive
CCOc1ccc(C2CC(=O)c3c([nH]c(C(=O)OCCOc4ccccc4)c3C)C2)cc1 (stereo unspecified)	none (no result: MCF10A rereplic, SW480 rerep, ELG1 DNA repair)
C[C@H](NC(=O)c1ccccc1)C(=O)Nc1nc(-c2ccccn2)cs1	KB-V1 cytotox inconclusive, ELG1 DNA repair 7.3µM
CCCC(=O)Nc1cccc(NC(=O)CN2CCN(c3ccccc3OC)CC2)c1	SW480 rerep inconclusive, KB-V1 cytotox 2.6µM, ELG1 DNA repair inconclusive
COc1ccc(NC(=O)COC(=O)C23CC4CC(CC(NC(C)=O)(C4)C2)C3)cc1S(=O)(=O)N1CCOCC1	none
S=c1[nH]nc(-c2ccco2)n1/N=C/C(Cl)=C/c1ccccc1	MCF10A rereplic 7.3µM, SW480 rerep inconclusive, ELG1 DNA repair inconclusive
Cc1[nH][nH]c(=O)c1C(c1ccc(F)cc1)c1c(C)[nH][nH]c1=O	none
COC(=O)c1ccc(NC(=O)CSc2ncc3c(n2)-c2cc(Cl)ccc2N(Cc2ccccc2)S3(=O)=O)cc1	none (no result: MCF10A rereplic, SW480 rerep, ELG1 DNA repair)
CSc1ccc(C2C(C#N)=C(N)Oc3cc4c(cc32)OCO4)cc1 (stereo unspecified)	MCF10A rereplic inconclusive, SW480 rerep inconclusive, KB-V1 cytotox 4.61µM (no result: ELG1 DNA repair)
O=C(c1cccc(C(F)(F)F)c1)C1CCCN(Cc2cccn2-c2ccccn2)C1 (stereo unspecified)	KB-V1 cytotox inconclusive, ELG1 DNA repair inconclusive
CCCn1c(-c2cc(OC)c(OC)c(OC)c2)nc2nc3ccccc3nc21	ELG1 DNA repair 16µM
Cc1cc2cc(CCNC(=O)c3cccc([N+](=O)[O-])c3)c(=O)[nH]c2cc1C	MCF10A rereplic inconclusive, KB-3-1 tox inconclusive, KB-V1 cytotox inconclusive, ELG1 DNA repair 23.1µM
CCOc1ccc(C(c2c(NC(=O)c3ccco3)sc(C)c2C)N2CCOCC2)cc1 (stereo unspecified)	MCF10A rereplic 21µM, KB-3-1 tox inconclusive
COc1ccccc1NC(=O)CSc1c2c(nc3ccccc13)CCC2	KB-V1 cytotox inconclusive
Cc1cc(C)cc(N/C(N)=N/c2nc(C)cc(C)n2)c1	MCF10A rereplic inconclusive, KB-3-1 tox inconclusive, SW480 rerep inconclusive, KB-V1 cytotox 21µM, ELG1 DNA repair 15µM
Nc1cc(=O)[nH]c(SCc2ccccc2Cl)n1	none
CCOC(=O)Nc1c(C(=O)OC)[nH]c2cc(OC)ccc12	KB-3-1 tox 21µM, SW480 rerep inconclusive, KB-V1 cytotox 23µM
Cc1cc(=O)[nH]c(SCc2cccc3ccccc23)n1	none
O=C(NN=C1CCCC1)c1cc(-c2ccccc2)n[nH]1	none (no result: SW480 rerep)
O=C(NNC(=O)c1ccc(F)cc1)c1ccncc1	none
Cc1ccc(NC2=C(N3CCCCC3)C(=O)c3ccccc3C2=O)cc1	MCF10A rereplic 5.8µM, KB-3-1 tox inconclusive, SW480 rerep 2.9µM
O=C(O)c1ccc(CN2C(=O)c3cccc4c([N+](=O)[O-])ccc(c34)C2=O)cc1	MCF10A rereplic 5.8µM, KB-3-1 tox inconclusive, SW480 rerep 5.8µM, KB-V1 cytotox inconclusive, ELG1 DNA repair inconclusive
Cc1cc(=O)[nH]c(SCc2csc(-c3ccccc3)n2)n1	KB-V1 cytotox 23µM
COc1ccc(C(=O)NCC(c2cccnc2)N2CCN(c3ccccc3)CC2)cc1OC (stereo unspecified)	KB-3-1 tox 5.2µM
CCOC(=O)C1=C(C)NC(C)=C(C(=O)OCC)C1C(=O)OCC(=O)NCc1ccccc1	KB-3-1 tox inconclusive, KB-V1 cytotox inconclusive, ELG1 DNA repair inconclusive
Cc1ccccc1Nc1cc(C(=O)NCc2ccco2)c2ccccc2n1	KB-3-1 tox inconclusive, SW480 rerep inconclusive, KB-V1 cytotox 8.2µM, ELG1 DNA repair inconclusive
O=C(c1ccc(CS(=O)Cc2ccccc2Cl)o1)N1CCN(c2ccccn2)CC1 (stereo unspecified)	KB-V1 cytotox 18.4µM, ELG1 DNA repair 20.6µM
CCc1cccc(CC)c1NC(=O)CSc1nc2ccc(N3C(=O)C4C5C=CC(C5)C4C3=O)cc2s1 (stereo unspecified)	MCF10A rereplic inconclusive, KB-3-1 tox inconclusive, KB-V1 cytotox 2.59µM, ELG1 DNA repair inconclusive
COc1ccc(C2=Nc3nc(-c4ccccc4)cn3C(c3ccc(OC)cc3)C2)cc1 (stereo unspecified)	MCF10A rereplic inconclusive, SW480 rerep 16.4µM
C#C[C@]1(O)CC[C@@H]2[C@H]3CCC4=CCCC[C@@H]4[C@@H]3CC[C@@]21C	MCF10A rereplic 10µM (no result: KB-3-1 tox, KB-V1 cytotox, ELG1 DNA repair)
CCCn1nc2cc(C(=O)NCc3ccc(C)cc3)ccc2c1OCC	KB-V1 cytotox inconclusive
O=C(OCC(=O)N1CCc2ccccc2C1)c1ccc(Cl)c([N+](=O)[O-])c1	ELG1 DNA repair inconclusive
O=P(O)(C(O)c1ccccc1)C(O)c1ccccc1 (stereo unspecified)	MCF10A rereplic inconclusive
CC(=O)c1c(C)[nH]c(C(=O)OCc2ccc(Br)cc2)c1C	KB-3-1 tox inconclusive, KB-V1 cytotox 6.51µM, ELG1 DNA repair 18.3µM
COc1ccc(NC(=O)c2ccc(Cl)nc2)cc1S(=O)(=O)N1CCOCC1	KB-3-1 tox inconclusive, ELG1 DNA repair inconclusive
CCN(CC)CCNC(C(=O)Nc1cc(C(F)(F)F)ccc1Cl)c1ccccc1 (stereo unspecified)	MCF10A rereplic inconclusive, KB-V1 cytotox inconclusive
N#Cc1ccc(N2C(=O)[C@@H]3C(C(=O)c4ccc5ccccc5n4)=NN[C@@H]3C2=O)cc1	none
CC(C)(C)c1ccc(CC(=O)N2CCC2(C)C(=O)NCc2ccc(Cl)cc2)cc1 (stereo unspecified)	KB-3-1 tox inconclusive, KB-V1 cytotox 21µM (no result: MCF10A rereplic, SW480 rerep, ELG1 DNA repair)
CCN(Cc1ccccc1)S(=O)(=O)c1ccc(C(=O)N(CCCN(C)C)c2nc3c(C)c(C)ccc3s2)cc1	MCF10A rereplic 15.8µM, KB-3-1 tox inconclusive, SW480 rerep 6.51µM, KB-V1 cytotox inconclusive, ELG1 DNA repair inconclusive
Cc1cc2nc(CCN(Cc3cccnc3)C(=S)Nc3ccccc3)[nH]c2cc1C	MCF10A rereplic 16µM, KB-V1 cytotox inconclusive, ELG1 DNA repair inconclusive
Cc1ccc(NC(=O)CSc2nnc(-c3nnn(-c4ccc(F)cc4)c3C)o2)cc1Br	none (no result: MCF10A rereplic, SW480 rerep, ELG1 DNA repair)
COc1cccc(NC(=O)c2ccccc2-c2nc(-c3ccc(F)cc3)no2)c1	KB-V1 cytotox 18µM, ELG1 DNA repair inconclusive
Cc1ccc(CSC2=Nc3ccccc3C3=NC(CC(=O)NC4CCCCC4)C(=O)N23)c(C)c1 (stereo unspecified)	none (no result: MCF10A rereplic, SW480 rerep, ELG1 DNA repair)
Clc1ccc(-n2nnnc2Sc2ncnc3sccc23)cc1	MCF10A rereplic 10.3µM, KB-3-1 tox inconclusive, SW480 rerep 6.51µM, KB-V1 cytotox inconclusive (no result: ELG1 DNA repair)
CC[N+](CC)(CC#Cc1ccccc1)CC#Cc1ccccc1	KB-3-1 tox 8.2µM, ELG1 DNA repair inconclusive
CC(c1ccco1)N(C(=O)c1cccc(Br)c1)c1ccccn1 (stereo unspecified)	none
O=C(NCCN1C(=O)S/C(=C\c2cccc(Cl)c2Cl)C1=O)C1=COCCO1	MCF10A rereplic 2.6µM, KB-3-1 tox 21µM, SW480 rerep inconclusive, KB-V1 cytotox 15µM
CSc1ccc(C#N)cc1NC(=O)c1ccc(Cl)cc1Cl	SW480 rerep inconclusive, KB-V1 cytotox inconclusive
